# Article PMC4336329 (PLoS ONE, 2015)
# Hit rate of the full screen: of about 310,000 compounds, about 2,200 (0.71%) showed an effect of 50% or more. Effects have a minus sign here. The sample holds strong results, similar compounds and a random draw of the others, so the mix is not that of the screen.
# Biological target: human ether-à-go-go-related gene (hERG) potassium channel (human, UniProt Q12809)
# Assay: primary screen, population patch clamp on CHO cells stably expressing hERG; higher = less effect of the substance
# human ether-à-go-go-related gene (hERG) potassium channel, sequence (Q12809 whole entry, looked up): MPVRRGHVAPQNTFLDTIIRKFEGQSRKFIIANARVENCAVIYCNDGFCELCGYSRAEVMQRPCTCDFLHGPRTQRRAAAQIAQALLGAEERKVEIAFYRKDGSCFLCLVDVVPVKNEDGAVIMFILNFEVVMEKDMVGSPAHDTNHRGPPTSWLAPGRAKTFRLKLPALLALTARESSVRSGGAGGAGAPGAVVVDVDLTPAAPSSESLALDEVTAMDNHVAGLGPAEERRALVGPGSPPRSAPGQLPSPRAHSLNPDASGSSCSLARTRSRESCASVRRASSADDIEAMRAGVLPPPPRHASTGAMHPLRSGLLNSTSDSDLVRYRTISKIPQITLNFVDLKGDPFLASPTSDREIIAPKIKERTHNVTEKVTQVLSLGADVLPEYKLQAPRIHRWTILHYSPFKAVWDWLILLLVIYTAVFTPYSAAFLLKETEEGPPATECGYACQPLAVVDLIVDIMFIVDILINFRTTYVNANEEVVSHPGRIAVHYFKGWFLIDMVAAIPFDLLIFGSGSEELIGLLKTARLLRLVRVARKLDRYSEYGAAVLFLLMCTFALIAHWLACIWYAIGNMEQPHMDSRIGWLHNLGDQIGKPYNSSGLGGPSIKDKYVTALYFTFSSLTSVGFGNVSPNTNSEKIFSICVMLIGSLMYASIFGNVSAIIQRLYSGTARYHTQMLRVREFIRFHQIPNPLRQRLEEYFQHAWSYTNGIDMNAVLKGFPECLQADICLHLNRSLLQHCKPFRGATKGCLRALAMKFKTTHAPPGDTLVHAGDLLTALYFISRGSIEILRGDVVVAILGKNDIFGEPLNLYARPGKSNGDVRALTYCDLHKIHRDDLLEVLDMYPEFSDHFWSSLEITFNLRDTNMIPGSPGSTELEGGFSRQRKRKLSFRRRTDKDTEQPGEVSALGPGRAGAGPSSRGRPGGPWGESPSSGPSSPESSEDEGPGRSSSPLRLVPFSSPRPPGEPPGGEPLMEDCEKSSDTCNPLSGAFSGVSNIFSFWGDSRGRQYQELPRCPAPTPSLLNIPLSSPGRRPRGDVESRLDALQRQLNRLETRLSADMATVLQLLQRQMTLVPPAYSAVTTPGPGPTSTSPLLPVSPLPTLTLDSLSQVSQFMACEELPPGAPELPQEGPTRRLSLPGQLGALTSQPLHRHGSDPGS
row,Compound,"hERG current change (%, negative = inhibition) at 1uM"
1,COc1ccccc1Nc1nc(N)nc(CN2CCCCC2)n1,-4.26%
2,CCCC(=NCCc1c(C)[nH]c2ccccc12)C1=C(O)CC(c2ccccc2)CC1=O (centres unmarked),-11.1%
3,CCN1/C(=C/c2ccc3cccc(C)c3[n+]2CC)Sc2ccccc21.[I-],-76.4%
4,O=C(CSc1ncn(-c2ccccc2)n1)N1CCc2ccccc21,1.39%
5,COc1ccc(CNC(=O)C2(CC3CC(c4ccccc4)=NO3)CCN(C(=O)OC(C)(C)C)CC2)cc1 (centres unmarked),2.59%
6,O=C(CSc1ccccc1)Nc1ccc2c(c1)OCCO2,8.08%
7,COC(=O)c1ccc(NC(=S)Nc2ccc(O)cc2)cc1,5.34%
8,CC1(C)Cc2c(cnn2-c2cccc(F)c2)C(NC(=O)c2ccc(=O)[nH]n2)C1 (centres unmarked),-61.7%
9,COc1ccc(OC)c(CN2CCC(Cc3ccccc3)CC2)c1.O=C(O)C(=O)O,-61.9%
10,CCOC(=O)C1=C(COC(=O)/C=C/c2cccc(Br)c2)NC(=O)NC1C (centres unmarked),-7.77%
11,CC(C)(CO)CN1CCC(n2nccc2NC(=O)C2CCCC2)CC1,10.2%
12,O=C(CSc1ccc2nnc(-c3cccnc3)n2n1)NCc1ccc2c(c1)OCO2,4.47%
13,CCS(=O)(=O)NC(C)c1nnc2n1-c1ccc(Br)cc1C(c1ccccc1Cl)=NC2 (centres unmarked),-4.22%
14,CN1CCN(c2ccccc2NC(=O)c2ccc([N+](=O)[O-])cc2Cl)CC1,0.769%
15,CC1CCCCN1Cc1nc2c(c(=O)n(C)c(=O)n2C)n1Cc1c(F)cccc1Cl (centres unmarked),11.4%
16,Cc1ccc(/C=C2/C(=O)NC(=O)N(CCc3ccc(F)cc3)C2=O)o1,2.54%
17,COC(=O)c1ccc(NC(=O)CCN2CCOCC2)cc1,6.71%
18,CCCCC(C(=O)O)C(C)CC(=O)Nc1cccc(C(=O)O)c1 (centres unmarked),3.02%
19,CCCC(=O)N1CCN(c2ccc(NC(=O)c3ccc(N4CCCC4)c([N+](=O)[O-])c3)cc2Cl)CC1,-8.46%
20,COc1ccc(CCn2c(NCCCN3CCOCC3)nc3c2c(=O)[nH]c(=O)n3C)cc1,7.24%
21,COC(=O)c1ccc(C(=O)NC2CC(C)(C)Cc3c2cnn3-c2ccc(F)cc2)nc1 (centres unmarked),-0.769%

row,Compound,"hERG current change (%, negative = inhibition) at 1uM"
1,C=Cc1ccc2c(c1)OCCOCCOCCOCCOCCO2,-70.2%
2,Cc1cc(Cl)c2oc(C(=O)N3CCN(c4ccncc4)CC3)c(C)c2c1,-83.6%
3,COC(=O)c1ccc(C)c(NC(=O)c2ccc(Cl)c([N+](=O)[O-])c2)c1,5.94%
4,O=C(NCCO)/C(=C\c1cccc([N+](=O)[O-])c1)NC(=O)c1ccco1,8.45%
5,CCOC(=O)C1(CCc2ccccc2)CCN(Cc2ccc(O)cc2)CC1,-86.3%
6,CCOC(=O)C1=C(c2ccccc2)NC(=O)N(C(C)=O)C1c1cccc([N+](=O)[O-])c1 (centres unmarked),10.2%
7,Cc1ccccc1C(=O)Nc1ccnn1C1CCN(Cc2cnn(C(C)C)c2)CC1,-27.3%
8,Nc1ccc(OCc2ccccc2)cc1,10.7%
9,Cc1ccccc1NC(=S)N1CCCN(Cc2ccc(F)cc2)C1,8.61%
10,Cc1ccsc1/C=N/n1c(-c2ccncc2)n[nH]c1=S,19.8%
11,COc1cc(NC(=O)CCS(=O)(=O)c2ccc3nc(C)sc3c2)cc(OC)c1OC,15.8%
12,CCc1ccc(-n2nc3cc(C)c(N)cc3n2)cc1,13.3%
13,O=C(Nc1ccccc1)N1CCCc2ccccc21,-28.2%
14,Cn1cccc1Cc1nnc(SCC(=O)N2CCCC2)n1CCc1ccccc1,10.7%
15,O=C(CCC(=O)c1ccc(F)cc1)OCc1nnc(-c2ccc([N+](=O)[O-])cc2)o1,1.72%
16,O=C(c1ccco1)N1CCN(c2ncnc3c2[nH]c2ccc(Cl)cc23)CC1,-70.1%
17,C/C(=N/N1CCN(c2ccccc2)CC1)c1cccc([N+](=O)[O-])c1,8.81%
18,COc1ccc(-c2c[n+]3c(n2-c2ccccc2)CCCCC3)cc1.[Br-],2.74%
19,O=S(=O)(c1ccccc1)N(CC(O)CN1CCCC1)c1ccccc1 (centres unmarked),3.65%
20,Cc1ccc(C(=O)N/C(=C\c2ccco2)C(=O)NCCCn2ccnc2)cc1,-64.1%
21,Br.O=C(CN1C2=NCCN2c2ccccc21)c1ccc(Br)cc1,-28.4%

row,Compound,"hERG current change (%, negative = inhibition) at 1uM"
1,Cc1cc2n(n1)SC(Nc1cc(Cl)ccc1Cl)N2 (centres unmarked),7.4%
2,CCOC(=O)N1CCC(N2CCCC(C(=O)c3ccc4cc(OC)ccc4c3)C2)CC1 (centres unmarked),-55.1%
3,COc1ccc(N2CCN(C(=O)c3ccc(N4CCCCS4(=O)=O)cc3)CC2)cc1,10.7%
4,COc1ccc2c(c1)[nH]c1c(=O)n(CC3CCCO3)cnc12 (centres unmarked),14.6%
5,Cc1ccc2nc(NC(=O)C3CCCN(S(=O)(=O)c4cccnc4)C3)sc2c1 (centres unmarked),7.66%
6,Cc1ccc(-n2c(-c3ccc(Br)cc3)c[n+]3c2CCc2ccc4cccnc4c2-3)cc1.[Br-],-86.6%
7,CN1CCCN(Cc2nc(-c3cccc(C(F)(F)F)c3)no2)CC1,-15.4%
8,COc1ccc(/C=C(\NC(=O)c2ccccc2)C(=O)N2CCN(C)CC2)cc1,-75.2%
9,CCOc1ccc(CCNC(=O)COC(=O)/C=C/c2ccco2)cc1OCC,15.9%
10,CC1(C)Cc2c(cnn2-c2ccccc2)C(NC(=O)CCc2ccc(=O)[nH]n2)C1 (centres unmarked),8.83%
11,COc1ccc(Cn2c(C)nc3ccc([N+](=O)[O-])cc3c2=O)cc1,5.96%
12,Cc1nc2ccc([N+](=O)[O-])cc2c(=O)n1Cc1ccc(Br)cc1,14.8%
13,C=CCOc1ccccc1CN1CCSCC1,-1.02%
14,CC(C)CNC(=O)C1CCN(c2ccc(S(=O)(=O)N3CCOCC3)cc2[N+](=O)[O-])CC1,-9.02%
15,Cc1ccc(S(=O)(=O)Nc2ccc(C(=O)NCc3cccnc3)cc2)cc1,10.9%
16,COc1cc(OC)c2nc(C)c3c(c2c1)N(c1ccc(O)cc1)CC3,-57.2%
17,CNC(=S)NC1CC2CCCC(C1)N2Cc1ccc(C)cc1 (centres unmarked),-4.5%
18,COc1ccc(OC)c(NC(=O)NC2CCCCCCC2)c1,9.24%
19,COc1ccc(C2=[N+]([O-])C(C)(C)N(O)C2(C)C)cc1,10.1%
20,N#Cc1ccc(CSc2nnc(-c3cccnc3)n2-c2ccccc2)cc1,-26.5%
21,COc1ccccc1C(=O)Nc1ccnn1C1CCN(Cc2csc(C(C)=O)c2)CC1,-50.9%

row,Compound,"hERG current change (%, negative = inhibition) at 1uM"
1,CCOC(=O)C1CCCN(C(=O)c2cc(-c3ccc(C)cc3)on2)C1 (centres unmarked),-59.7%
2,Clc1nc(CN2CCCCC2)nc2sc3c(c12)CCCC3,7.88%
3,COc1cccc(CNC23CC4CC(CC(C4)C2)C3)c1OCc1ccccc1.Cl,3.29%
4,Cc1ccc(N2C(=O)CC(NCc3ccc4c(c3)OCO4)C2=O)cc1Cl (centres unmarked),-12.2%
5,CCN1C(=O)C(CC(=O)Nc2ccc(Cl)cc2)N(NC(=O)c2ccncc2)C1=S (centres unmarked),12.2%
6,O=C(CCN1CCN(S(=O)(=O)c2ccc(Cl)cc2)CC1)Nc1ccccc1F,4.11%
7,CN(CC(=O)Nc1c(Cl)cccc1Cl)C(=O)CNC(=O)c1ccco1,8.71%
8,O=C(Nc1nc2ccccc2n1CCN1CCCCC1)c1ccc(Cl)cc1,-5.1%
9,Cc1ccc(NC(=O)N2CCCCCC2)cc1,0.321%
10,CS(=O)(=O)c1ccc(Cl)c(NC(=O)c2cc(S(=O)(=O)N3CCOCC3)ccc2N2CCCC2)c1,-60.2%
11,CCN1C(=O)[C@H]2[C@@H](c3ccc(Cl)cc3)N3C(=O)CN(Cc4ccccc4)C(=O)[C@@]3(C)[C@H]2C1=O,10.9%
12,CC(Nc1ccc(F)cc1)=[N+](C)CCNS(=O)(=O)c1ccc(Cl)cc1.[I-],-45.1%
13,CC(=O)Nc1cccc(C(=O)OCc2ccc([N+](=O)[O-])cc2)c1,-13.5%
14,O=C(N=C1SC2CS(=O)(=O)CC2N1CCc1ccccc1)C1CC1 (centres unmarked),9.32%
15,CCOc1ccc(NC(=O)CCN2CCN(c3ccccc3)CC2)cc1,3.48%
16,COc1ccc(C)cc1S(=O)(=O)N(CC(=O)N1CCCC1)c1ccccc1,4.54%
17,CCOC(=O)c1c(CN2CCCCC2)n(C)c2cc(Br)c(OC)cc12,9.14%
18,COc1ccc(NC(=O)NCCCN2CCN(c3ccccc3F)CC2)cc1,-5%
19,CCCOc1ccc(OCCCCNC(C)CC)cc1.O=C(O)C(=O)O (centres unmarked),1.92%
20,Cc1ccc(-c2cc3ccccc3nc2N2CCOCC2)cc1,9.78%
